High-throughput results deposited in PubChem by several laboratories.
Most compounds without a hit are left out; they make up all but 13% or so of the library.
CHOP inhibitor = blocks CHOP induction under ER stress | CHO-K1 CHOP-promoter luciferase, tunicamycin-induced, 15-18 h | inhibition, % at 10 µM | 220,000 compounds, 3.8% hits;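 active means compounds that reduced the stress-induced luciferase reporter signal by more than about 70% of percent inhibition, limit read from the data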;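 further: 0% = tunicamycin plus vehicle and 100% = wells without tunicamycin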
WT yeast gro inh = growth inhibition of WT yeast, mitochondrial fusion screen; 190,000 compounds, 2.1% hits; mitochondrial fusion phenotypic screen, WT strain; inhibition, % at 10 µM; in the data active means inhibition above about 58%; tested in S. cerevisiae
RAM network inh = yeast RAM network inhibition; S. cerevisiae dse1pr::URA3 reporter, 5-FOA growth OD615, 2 d; analog-sensitive cbk1-as2 kinase mutant strain; inhibition, % at 50 µM; 190,000 compounds, 1.8% hits; AID 868;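 active means inhibition above a set limit, 3 SD over mean compound inhibition, cut at about 8.4% in these data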;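 further: 0% = DMSO-only wells with no growth and 100% = 10 µM 1-NA-PP1 full growth; inhibition rescues growth on 5-FOA so higher OD means more RAM inhibition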
Lmaj promast = inhibitors of Leishmania major promastigote growth | inhibition, % at 10 µM | Leishmania major promastigotes, resazurin fluorescence viability | 200,000 compounds, 9% hits | AID 1063; in the data active means inhibition above about 50%;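 further: promastigotes grown with compound for 44 hours at 28 °C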
Numbers without * were called inactive.

Screening Cc1oc(-c2ccccc2)nc1CN1C(=O)C(C)N=C(c2ccccc2F)c2cc(Cl)ccc21 (stereo not drawn) returned CHOP inhibitor 54, WT yeast gro inh 80*, RAM network inh 2 and Lmaj promast 94*.
Screening CC(C)(C)c1cc([N+](=O)[O-])cc(C(C)(C)C)c1O returned CHOP inhibitor 73*, WT yeast gro inh 81, RAM network inh -1 and Lmaj promast 15.
CC12CCCCC1=NC(c1ccc(Br)cc1)N2O (stereo not drawn) was read as CHOP inhibitor 25, WT yeast gro inh 10, RAM network inh 0 and Lmaj promast -5.
`Cc1cccc(OP(=O)(Oc2ccccc2)OC(c2ccccc2)C(F)(F)F)c1` (stereo not drawn) gave CHOP inhibitor 76*, WT yeast gro inh 46, RAM network inh 2 and Lmaj promast 19.
COC(=O)C1=Nc2ccccc2/C1=C\c1c(O)n(-c2ccc(Br)cc2)c(=O)[nH]c1=O was read as CHOP inhibitor 60, WT yeast gro inh 0, RAM network inh 2 and Lmaj promast 67*.
CCCC(=O)NC(Oc1ccccc1Cl)C(Cl)(Cl)Cl (stereo not drawn) was read as CHOP inhibitor -22, WT yeast gro inh 10, RAM network inh 2 and Lmaj promast -2.
CC(NCc1ccccc1Cl)C(O)c1ccccc1 (stereo not drawn) was read as CHOP inhibitor 5, WT yeast gro inh 17, RAM network inh 0 and Lmaj promast 3.
`C[C@H]1CC[C@@]2(C)[C@@H](CC[C@@H]3[C@@H]2CC[C@]2(C)[C@@H](O)CC[C@@H]32)C1` gave CHOP inhibitor 32.
For C[C@H]1O[C@H]1P(=O)(O)O the results were CHOP inhibitor 0, WT yeast gro inh -1, RAM network inh 3 and Lmaj promast -3.
For CCN(CC)c1ccc(CC2C(=O)N(C)C(=O)N(C)C2=O)cc1 the results were CHOP inhibitor 1, WT yeast gro inh -13, RAM network inh -1 and Lmaj promast 2.
`O=C(Cc1ccc(Br)cc1)N1CCN(Cc2ccccc2)CC1` gave CHOP inhibitor 17, WT yeast gro inh 3, RAM network inh 1 and Lmaj promast 87*.
`c1ccc(C(OCCN2CCNCC2)c2ccccc2)cc1` gave CHOP inhibitor -1, RAM network inh 2 and Lmaj promast 100*.
For CCCn1ncc(CN2CCCC(C(=O)c3cccc(OC)c3)C2)c1C (stereo not drawn) the results were CHOP inhibitor -14, WT yeast gro inh -7, RAM network inh 0 and Lmaj promast 29.
`CCN(C(C)=O)c1cccc(-c2ccnc3c(C#N)cnn23)c1` gave CHOP inhibitor 9 and WT yeast gro inh -9.
For O=C1NC(=O)C2(Cc3c(nc4ccccn4c3=O)N3CCCCCC32)C(=O)N1Cc1ccccc1 (stereo not drawn) the results were CHOP inhibitor 44, WT yeast gro inh 15, RAM network inh 0 and Lmaj promast 97*.
Screening CCC(C)N1C(=O)NC(=O)C2(Cc3c(ccc4ccccc34)N(C)C2)C1=O (stereo not drawn) returned CHOP inhibitor 76*, WT yeast gro inh 14, RAM network inh 2 and Lmaj promast 22.
For CCOC(=O)c1c(-n2c(C)cc(/C=C3/C(=O)NC(=O)N(CC)C3=O)c2C)sc2c1CCCC2 the results were Lmaj promast 96*.
O=C(O)c1cc[c]([Hg][Cl])cc1 was read as CHOP inhibitor -25.
Screening CN1C(=O)CCS(=O)(=O)C1c1ccc(Cl)cc1 (stereo not drawn) returned CHOP inhibitor -3.
CCOC(=O)C1=C(N)OC2=C(C(=O)CCC2)C12C(=O)N1c3c(ccc(C)c32)C(C)=CC1(C)C (stereo not drawn) was read as CHOP inhibitor 26, WT yeast gro inh 4, RAM network inh 3 and Lmaj promast 79*.
O=C1/C(=C\c2cc3c(cc2Br)OCO3)N2CCC1CC2 was read as CHOP inhibitor 22, WT yeast gro inh -7, RAM network inh 0 and Lmaj promast 63*.
Screening c1ccc(-c2ccc(-c3n(-c4ccccn4)c4ccccc4[n+]3-c3ccccn3)cc2)cc1 returned CHOP inhibitor -11, WT yeast gro inh 16, RAM network inh 3 and Lmaj promast 88*.
`C=CCn1c(O)c(C=NCCCOc2ccc(CC)cc2)c(=O)[nH]c1=S` gave CHOP inhibitor 77*, WT yeast gro inh -3, RAM network inh 7 and Lmaj promast 6.
`Cc1ccc(S(=O)(=O)N[C@@H](CCCCN)C(=O)CCl)cc1` gave CHOP inhibitor 9.
CCOc1cc(CNCCc2c[nH]c3ccccc23)cc(Cl)c1OCC was read as CHOP inhibitor 80*, WT yeast gro inh 86*, RAM network inh 1 and Lmaj promast 4.
